Test results from PubChem BioAssay AID1532 (PCMD, 2009).
Out of some 110,000 compounds screened, about 420 (0.38%) were called active. No stated cut-off is given here; in the data, active means inhibition above about 30% (passing the limit was not always enough); inconclusive means no clear call, values can overlap the other calls. The sample as a whole holds a higher share of actives than the screen did.

Test system: RmlC (dTDP-4-dehydrorhamnose 3,5-epimerase) and RmlD (dTDP-4-dehydrorhamnose reductase), coupled enzyme assay
Assay: RmlC and RmlD coupled enzyme inhibitors, primary screen, biochemical, 384-well, compound mixtures, retest (AID 1532)
Settings: 384-well mixture HTS, at 5.5 µM, stronger effect = higher value
[1] = measured here: mean retest inhibition

CC(=O)c1ccc2c(ccc3ccccc32)c1
inhibition: 5.48% (inactive)

CC1=C(N2CCN(c3ncccn3)CC2)CCC1=O
inhibition: 12.7% (inactive)

Cc1cccc(NC(=O)c2sc3nc4c(c(-c5ccco5)c3c2N)CCC4)c1
inhibition: 20.3% (inactive)

CC1(C)C=C2[C@H]3CC[C@@H]4[C@@]5(C)CCC(=O)C(C)(C)[C@@H]5CC[C@@]4(C)[C@]3(C)CC[C@@]2(C(=O)O)CC1
inhibition: 9.38% (inactive)

CN1CCN(C(=O)C2=C[C@H](c3ccc4c(c3)OCO4)C[C@H](OCc3ccc(CO)cc3)O2)CC1
inhibition: 8.25% (inactive)

COc1ccc2c(c1)CCNC2Cc1ccc(OC)c(O)c1 (stereo not drawn)
inhibition: -40.5% (inactive)

COc1cccc(-c2nnc(N(C)C(=O)c3ccno3)s2)c1
inhibition: 11.7% (inactive)

COc1ccc(CNC(=O)[C@@H]2CC=C[C@@H]3CCN(C4CC4)C(=O)[C@@H]32)cc1
inhibition: 4.14% (inactive)

CC(C)(C)n1nc(Cc2cccc3ccccc23)c(C#N)c1N
inhibition: -12.7% (inactive)

C#CCOCCOCCOCCNc1nc(N2CCN(C(=O)[C@H](Cc3ccc(O)cc3)n3cc(C(N)CC(C)C)nn3)CC2)nc(N2CCN(C(=O)[C@H](CCC(=O)O)n3cc(C(N)[C@H](C)CC)nn3)CC2)n1 (stereo partly drawn)
inhibition: 7.73% (inactive)

COc1ccc(COCCN2CCN(S(=O)(=O)c3ccccc3)CCC2=O)cc1
inhibition: 2.31% (inactive)

O=C(NC1CC1)C1=C[C@H](c2c[nH]c3ccccc23)C[C@H](OCc2ccc(CO)cc2)O1
inhibition: 7.9% (inactive)

CN(C(=O)c1ccno1)c1nnc(-c2cccnc2)s1
inhibition: 11.4% (inactive)

CN(Cc1ccccc1)C(=O)COc1ccccc1
inhibition: -9.33% (inactive)

Cc1cc(C(=O)Nc2c(C)n(C)n(-c3ccccc3)c2=O)cs1
inhibition: -9.2% (inactive)

C=C1CCN([C@H](C(=O)NCc2cc(OC)c(OC)c(OC)c2)C(C)C)S(=O)(=O)c2ccccc21
inhibition: 5.25% (inactive)

C[C@@H]1CC[C@]2(O[C@@H](CCO)C[C@H](O)[C@H]2O)O1
inhibition: -20.2% (inactive)

COc1ccc(CN2CC[C@H]3C=CC[C@@H](C(=O)N4CCOCC4)[C@H]3C2=O)cc1OC
inhibition: 7.97% (inactive)

O=C(NCC1CC1)c1onc(CSc2ccccc2)c1C(=O)NCC1CC1
inhibition: -3.31% (inactive)

C/C=C(\C)C(=O)N1CC2(CC(c3cccc(NC(=O)CCCCC)c3)=NO2)C[C@@H]1C(N)=O (stereo partly drawn)
inhibition: -5.61% (inactive)

NC(N)=NCCCc1cn(CC(=O)N2CCNCC2)nn1
inhibition: -8.74% (inactive)

C#CCOCCOCCOCCNc1nc(N2CCN(C(=O)C([C@@H](C)CC)n3cc(C(N)COC(=O)C(F)(F)F)nn3)CC2)nc(N2CCN(C(=O)[C@H](Cc3ccc(O)cc3)n3cc(C(N)[C@H](C)CC)nn3)CC2)n1 (stereo partly drawn)
inhibition: -15.9% (inactive)

CNC(=O)c1[nH]cnc1C(=O)N[C@@H](CC(C)C)C(=O)OCc1ccccc1
inhibition: 1.9% (inactive)

COC(=O)c1ccc(C(NC(=O)OCc2ccccc2)/C(F)=C/[C@@H](C)C(=O)O)cc1 (stereo partly drawn)
inhibition: 3.33% (inactive)

COc1ccc(-c2nnc(SCC(=O)c3ccc4c(c3)OCCO4)o2)cc1
inhibition: -6.96% (inactive)

COC(=O)COc1ccc2oc(=O)cc(C)c2c1
inhibition: 10.6% (inactive)

CCc1nnc(SCc2cccc(F)c2)nc1CC
inhibition: -1.83% (inactive)

Cc1cccc(Nc2nc(NCCO)nc(N3CCCC3)n2)c1
inhibition: -9.11% (inactive)

COCOc1cc(O)c(C(=O)/C=C/c2ccc(OCOC)c(OCOC)c2)c(OCOC)c1
inhibition: 4.09% (inactive)

COc1cc(/C=C/CO)cc(OC)c1O[C@@H]1O[C@H](CO)[C@@H](O)[C@H](O)[C@H]1O
inhibition: -10.6% (inactive)

CC(C)NC(=O)NCCCCCCS(C)=O (stereo not drawn)
inhibition: -13.8% (inactive)

CCCCC1=CC2=CC(=O)C(C)(OC(=O)CC)C(=O)C2=CN1CCCOC(C)C (stereo not drawn)
inhibition: 21.9% (inactive)

CC1=C(C)C(=O)OC(C(C)C2CCC3C4CC=C5CC(OC6OC(COC7OC(CO)C(O)C(O)C7O)C(O)C(O)C6O)CC(O)C5(C)C4CCC23C)C1 (stereo not drawn)
inhibition: -13.2% (inactive)

C/C=C(/C)C(=O)O[C@@H]1c2cc3c(c4c2[C@@]2(CO4)C(=O)C(OC)=C(OC)C=C2C[C@@H](C)[C@H]1C)OCO3
inhibition: -2.38% (inactive)

C/C=C(\C)C(=O)NCCN1C2=NC[C@H](Cc3ccc(O)cc3)N2C[C@@H]1Cc1ccc(OC)cc1
inhibition: 6.27% (inactive)

COC(=O)CCCC1=CC2=CC(=O)C(C)(OC(=O)c3cccs3)C(=O)C2=CN1CC(C)C (stereo not drawn)
inhibition: 6.81% (inactive)

O=C(C1=C[C@H](c2coc3ccccc3c2=O)C[C@H](OCc2ccc(CO)cc2)O1)N1CCN(Cc2ccccc2)CC1
inhibition: 13.6% (inactive)

C=CCNC(=O)c1ccc2c3n(nc2c1)-c1ccc(C)cc1CO3
inhibition: -4.6% (inactive)

C[C@H]1CC[C@]2(O[C@@H](CCO)C[C@@H](O)[C@@H]2O)O1
inhibition: 6.2% (inactive)

C=C1C2C[C@H](O)C(C)(C)[C@@]2(O)[C@H](O)C[C@]23C[C@@](C)(O)[C@H](CC[C@H]12)[C@H]3O (stereo partly drawn)
inhibition: -7.47% (inactive)

CCO[C@H]1OC(C(=O)Nc2ccccc2)=C[C@@H](C2CC2)[C@@H]1CCCO
inhibition: -2.12% (inactive)

COc1ccc(CCNC(=O)C2CC3Cn4c(nc5cc(C)c(C)cc54)C3N2C)cc1 (stereo not drawn)
inhibition: 5.88% (inactive)

O=C(NCc1ccccc1)C1=C[C@@H](c2ccccc2)C[C@@H](OCCCCO)O1
inhibition: -11.4% (inactive)

COC(=O)CCCC1=CC2=C(c3ccccc3)C(=O)C(C)(OC(=O)C3CCCC3)C(=O)C2=CN1c1ccc(OC)cc1 (stereo not drawn)
inhibition: 6.14% (inactive)

COc1ccc2c(c1)CC[C@@H]1[C@@H]2CC[C@]2(C)C(=O)CC[C@@H]12
inhibition: 0.97% (inactive)

C#CCOCCOCCOCCNc1nc(N2CCN(C(=O)[C@H](C(C)C)n3cc(CCO)nn3)CC2)nc(N2CCN(C(=O)[C@H]([C@@H](C)CC)n3cc(CCCN=C(N)N)nn3)CC2)n1
inhibition: 9.85% (inactive)

CC(=O)Oc1ccc2c(C)c(CC(C)O)c(=O)oc2c1 (stereo not drawn)
inhibition: 100% (active)
inhibition [1]: 151%

O=C(Nc1cc2ccccc2oc1=O)C1CCCCC1
inhibition: -8.93% (inactive)

CC(=O)Nc1cc2ccc(OC(C)=O)cc2oc1=O
inhibition (above what the read-out allows, likely interference): 671% (active)

CC(=O)Oc1ccc(NC(=O)CCC2CCCCC2)c(C(=O)O)c1
inhibition: 0.91% (inactive)

COC(=O)Cc1c(C)c2ccc(OCC(=O)NCc3ccc4c(c3)OCO4)cc2oc1=O
inhibition: 12.6% (inactive)

O=C(Oc1ccccc1)Oc1ccc2c(c1)oc(=O)c1ccccc12
inhibition: -16.4% (inactive)

C=CCC1(C(=O)N(C)Cc2ccccc2)CCN(C(=O)OC(C)(C)C)CC1
inhibition: 4.78% (inactive)

NC(=O)C[C@@H]1NC(=O)CNC(=O)c2cc([N+](=O)[O-])cc(I)c2NCCC(C(N)=O)NC1=O (stereo partly drawn)
inhibition: -2.76% (inactive)

O=C1c2ccccc2S(=O)(=O)c2cc(N3CCN(c4ccccn4)CC3)ccc21
inhibition: -10.5% (inactive)

C=CCSc1nnc2c(n1)-c1cccc3cccc-2c13
inhibition: 10.4% (inactive)

COc1ccc(-c2nc3c(s2)CCc2onc(-c4ccc(Br)cc4)c2-3)cc1
inhibition: -14.4% (inactive)

COC(C[C@@H](O)C[C@@H](O)[C@H](C)OCc1ccccc1)OC
inhibition: 1.16% (inactive)

C=CC(COCc1ccccc1)N(Cc1ccccc1)S(=O)(=O)c1ccccc1Br (stereo not drawn)
inhibition: 14.3% (inactive)

CC(C)C[C@H](CO)Nc1nc(N(C)c2cccc(Cl)c2)c2ncn(C(C)C)c2n1
inhibition: 4.1% (inactive)

NCCCC[C@@H]1NC(=O)[C@H](CCC(=O)O)NC(=O)c2cc([N+](=O)[O-])cc(I)c2NCC[C@@H](C(N)=O)NC1=O
inhibition: -2.74% (inactive)

COC(C[C@@H](O)C[C@H](O)[C@H](C)OCc1ccccc1)OC
inhibition: 8.66% (inactive)

COc1cccc(NC(=S)N(CCc2c(C)[nH]c3ccccc23)Cc2ccco2)c1
inhibition: -5.74% (inactive)

O=c1cc(-c2ccccc2)[nH]c2cc(F)ccc12
inhibition: 2.31% (inactive)

C=CCCN(Cc1ccccc1)S(=O)(=O)c1ccccc1Br
inhibition: 17.6% (inactive)

COc1ccccc1-c1nnc(SCC(=O)N2CC(C)CC(C)C2)o1 (stereo not drawn)
inhibition: -13.8% (inactive)

CC1CCN(c2oc(-c3ccccc3F)nc2C#N)CC1
inhibition: 19.3% (inactive)

COc1ccccc1-c1nc(C#N)c(N2CCC(C(N)=O)CC2)o1
inhibition: 31.8% (active)
inhibition [1]: 33.6%

O=C(NC1CC1)C1=C[C@H](c2coc3ccccc3c2=O)C[C@H](OCCCCO)O1
inhibition: -32.1% (inactive)

O=C(C1=C[C@H](C2CC2)C[C@H](OCc2ccc(CO)cc2)O1)N1CCN(Cc2ccccc2)CC1
inhibition: 2.28% (inactive)

COc1ccc(C2/C=C\CN(S(=O)(=O)c3cccs3)CC(=O)N2Cc2ccc(F)cc2)cc1 (stereo not drawn)
inhibition: -18.6% (inactive)

C#CCNC(=O)[C@H](Cc1ccc(C(=O)c2ccccc2)cc1)NC(=O)OC(C)(C)C
inhibition: -13.5% (inactive)

COC(C[C@H](O)CC(=O)COCc1ccccc1)OC
inhibition: -6.86% (inactive)

OCC[C@H]1C[C@H](O)[C@@H](O)[C@]2(CCCCO2)O1
inhibition: 7.31% (inactive)

COc1ccc(-c2csc(N3CCN(Cc4ccc5c(c4)OCO5)CC3)n2)cc1
inhibition: 25.8% (inactive)

CCCC[C@@H]1CN=C(N)N1CCCC
inhibition: -28.4% (inactive)
